From the supplement of paper PMC7595190
Unmarked numbers belong to inactive results.

Assays:
Assay in all cases: CellTox Green cytotoxicity fluorescence relative to DMSO vehicle (fold of vehicle RFU); higher = more cell death (loss of membrane integrity), active = 2 or more
[1] = system: CMK
How it was run: (§1)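 Cytotoxicity, a measure of lost membrane integrity, is reported as fluorescence expressed as fold of the DMSO vehicle. For this, MV4-11, CMK and Kasumi-1 cells (4.0 × 10^4 per well) were seeded with CellTox Green reagent in 96-well black optical-bottom plates. Individual compounds from the Selleckchem apoptosis library, diluted in DMSO, were tested at final 0.01, 0.1 and 1 µM against a 0.1% DMSO vehicle. Fluorescence was read at Ex 485 nm and Em 520 nm after 24, 48 and 72 h at 37 °C, 5% CO2.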

[2] = system: Kasumi-1
How it was run: as §1

[3] = system: MV4-11
How it was run: as §1

Row | SMILES | CellTox Green cytotoxicity fluorescence ([1]; 0.01 µM, 24 h) | CellTox Green cytotoxicity fluorescence ([1]; 0.01 µM, 48 h) | CellTox Green cytotoxicity fluorescence ([1]; 0.01 µM, 72 h) | CellTox Green cytotoxicity fluorescence ([1]; 0.1 µM, 24 h) | CellTox Green cytotoxicity fluorescence ([1]; 0.1 µM, 48 h) | CellTox Green cytotoxicity fluorescence ([1]; 0.1 µM, 72 h) | CellTox Green cytotoxicity fluorescence ([1]; 1 µM, 24 h) | CellTox Green cytotoxicity fluorescence ([1]; 1 µM, 48 h) | CellTox Green cytotoxicity fluorescence ([1]; 1 µM, 72 h) | CellTox Green cytotoxicity fluorescence ([2]; 0.01 µM, 24 h) | CellTox Green cytotoxicity fluorescence ([2]; 0.01 µM, 48 h) | CellTox Green cytotoxicity fluorescence ([2]; 0.01 µM, 72 h) | CellTox Green cytotoxicity fluorescence ([2]; 0.1 µM, 24 h) | CellTox Green cytotoxicity fluorescence ([2]; 0.1 µM, 48 h) | CellTox Green cytotoxicity fluorescence ([2]; 0.1 µM, 72 h) | CellTox Green cytotoxicity fluorescence ([2]; 1 µM, 24 h) | CellTox Green cytotoxicity fluorescence ([2]; 1 µM, 48 h) | CellTox Green cytotoxicity fluorescence ([2]; 1 µM, 72 h) | CellTox Green cytotoxicity fluorescence ([3]; 0.01 µM, 24 h) | CellTox Green cytotoxicity fluorescence ([3]; 0.01 µM, 48 h) | CellTox Green cytotoxicity fluorescence ([3]; 0.01 µM, 72 h) | CellTox Green cytotoxicity fluorescence ([3]; 0.1 µM, 24 h) | CellTox Green cytotoxicity fluorescence ([3]; 0.1 µM, 48 h) | CellTox Green cytotoxicity fluorescence ([3]; 0.1 µM, 72 h) | CellTox Green cytotoxicity fluorescence ([3]; 1 µM, 24 h) | CellTox Green cytotoxicity fluorescence ([3]; 1 µM, 48 h) | CellTox Green cytotoxicity fluorescence ([3]; 1 µM, 72 h)
1 | CCCC[C@@H](C=O)NC(=O)[C@H](CC(C)C)NC(=O)OCc1ccccc1 [Calpeptin] | 1 | 0.98 | 0.961 | 0.992 | 1 | 1.02 | 0.994 | 1.01 | 1.01 | 0.957 | 0.968 | 0.962 | 0.965 | 0.93 | 0.913 | 1.01 | 1.02 | 1.03 | – | – | – | – | – | – | – | – | –
2 | Cn1cc(-c2ccc3c(c2)CCN3C(=O)Cc2cccc(C(F)(F)F)c2)c2c(N)ncnc21 | 0.971 | 0.966 | 0.935 | 0.981 | 0.987 | 0.978 | 0.972 | 1.01 | 0.913 | 1.07 | 1.03 | 1.02 | 1.01 | 1.05 | 1.07 | 0.955 | 1.02 | 1.08 | – | – | – | – | – | – | – | – | –
3 | CNC(=O)c1ccc(Nc2ncc(C(F)(F)F)c(NCc3nccnc3N(C)S(C)(=O)=O)n2)cc1 [Defactinib] | 0.942 | 0.942 | 0.941 | 0.923 | 0.931 | 0.915 | 0.945 | 1.01 | 0.889 | 0.961 | 0.964 | 0.942 | 0.955 | 0.958 | 0.956 | 0.931 | 0.985 | 0.991 | 0.944 | 0.943 | 0.952 | 0.955 | 0.991 | 1.01 | 1 | 1.12 | 1.29
4 | FC(F)(F)c1ccc(CNc2ccc(Cc3c[nH]c4ncc(Cl)cc34)cn2)cn1 [Pexidartinib] | 1.01 | 1 | 0.979 | 0.99 | 1 | 0.967 | 0.964 | 0.989 | 0.967 | 0.99 | 0.998 | 0.956 | 1 | 1 | 1.03 | 1.04 | 1.12 | 1.2 | 1.01 | 1 | 1.01 | 1.07 | 1.17 | 1.21 | 1.09 | 1.41 | 1.74
5 | C/C(=N\NC(=O)c1cccc(S(=O)(=O)N2CCOCC2)c1)c1cc(Cl)ccc1O | 0.984 | 0.991 | 1.04 | 0.936 | 0.956 | 0.969 | 0.942 | 0.907 | 0.774 | 0.938 | 0.949 | 0.96 | 0.974 | 0.986 | 0.968 | 0.937 | 1.02 | 1.05 | 0.971 | 0.97 | 0.966 | 0.98 | 0.978 | 0.972 | 0.953 | 1.06 | 1.17
6 | CCCCNc1ncc2c(-c3ccc(CN4CCN(C)CC4)cc3)cn([C@H]3CC[C@H](O)CC3)c2n1 | 0.987 | 0.978 | 1 | 1.07 | 1.31 | 1.32 | 1.13 | 1.75 | 1.98 | 1.06 | 1.01 | 1.02 | 1.05 | 1.18 | 1.32 | 1.1 | 1.62 | 1.93 | – | – | – | – | – | – | – | – | –
7 | O=C(NS(=O)(=O)c1ccc(Br)s1)c1ccc(Cl)cc1Cl [Tasisulam] | 0.98 | 0.972 | 0.934 | 0.99 | 0.99 | 0.959 | 0.986 | 1 | 0.903 | 1.02 | 1.02 | 1.01 | 1.01 | 0.99 | 0.984 | 0.975 | 0.963 | 0.96 | – | – | – | – | – | – | – | – | –
8 | COc1cccc(-n2c(=O)[nH]c3cc(Cl)n(-c4ccc(-c5cccc(OC)c5O)cc4)c3c2=O)c1 | 0.99 | 0.943 | 1.27 | 0.996 | 0.985 | 0.962 | 0.95 | 0.915 | 0.832 | 0.97 | 0.973 | 1.13 | 0.99 | 0.989 | 0.991 | 0.947 | 0.91 | 0.877 | – | – | – | – | – | – | – | – | –
9 | COc1cc(C(=O)N2CCC(N3CCN(C)CC3)CC2)ccc1Nc1ncc2c(n1)N(C)c1ccccc1C(=O)N2C | 0.941 | 0.923 | 0.891 | 0.97 | 0.967 | 0.941 | 1.16 | 1.89 | 1.71 | 1.05 | 1.01 | 1.01 | 0.99 | 0.983 | 1 | 1.03 | 1.33 | 1.61 | 1.02 | 1.01 | 1.02 | 1.02 | 1.03 | 1.08 | 1.02 | 1.29 | 1.62
10 | c1ccc2c(CCNc3ccc(Nc4ccncc4)cc3)c[nH]c2c1 [Serdemetan] | 0.966 | 0.966 | 0.987 | 0.95 | 0.971 | 1.05 | 0.925 | 1.67 | 2.28 (active) | 0.983 | 0.933 | 0.904 | 0.969 | 0.964 | 0.955 | 1.01 | 1.45 | 1.77 | 0.97 | 0.948 | 0.953 | 0.929 | 0.918 | 0.946 | 1.21 | 3.08 (active) | 3.17 (active)
11 | CCS(=O)(=O)N1CCN(c2ccc(Nc3ncc(C(N)=O)c(NC4CC4)n3)cc2)CC1 [Cerdulatinib] | 0.961 | 0.986 | 0.983 | 0.961 | 1.07 | 0.888 | 1.13 | 1.64 | 1.34 | 0.959 | 0.983 | 1.01 | 0.98 | 1.06 | 1.07 | 0.928 | 1.08 | 1.15 | 0.937 | 0.94 | 0.941 | 0.942 | 0.965 | 0.965 | 0.949 | 1.07 | 1.11
12 | CC[C@@]1(O)C(=O)OCc2c1cc1n(c2=O)Cc2cc3cc(O)ccc3nc2-1 [(S)-10-Hydroxycamptothecin] | 0.964 | 1.06 | 1.19 | 1.56 | 2.2 (active) | 2.02 (active) | 0.988 | 1.01 | 0.878 | 0.962 | 0.972 | 0.997 | 0.972 | 1.07 | 1.27 | 0.98 | 1.23 | 1.59 | – | – | – | – | – | – | – | – | –
13 | C=CC(=O)N1CC(=Cc2ccc([N+](=O)[O-])cc2)C(=O)C(=Cc2ccc([N+](=O)[O-])cc2)C1 | 0.921 | 0.908 | 0.929 | 1.13 | 1.16 | 1.07 | 2.14 (active) | 3.36 (active) | 2.48 (active) | 1.01 | 0.937 | 0.951 | 1.01 | 1.05 | 1.04 | 1.25 | 1.78 | 1.95 | – | – | – | – | – | – | – | – | –
14 | CC1(C)CCC(c2ccc(Cl)cc2)=C(CN2CCN(c3ccc(C(=O)NS(=O)(=O)c4ccc(N[C@H](CCN5CCOCC5)CSc5ccccc5)c(S(=O)(=O)C(F)(F)F)c4)cc3)CC2)C1 [Navitoclax] | 0.932 | 0.931 | 0.932 | 1.24 | 1.36 | 1.36 | 1.62 | 2.39 (active) | 2.07 (active) | 1.04 | 1 | 1.05 | 1.22 | 1.53 | 1.7 | 1.57 | 2.07 (active) | 2.11 (active) | 0.946 | 1.02 | 1.07 | 1.04 | 1.41 | 1.67 | 1.32 | 2.56 (active) | 2.63 (active)
